# Laboratory results taken from PubChem BioAssay (NCATS).
# Where “and” joins values, the source holds several entries; their conditions need not be identical. Equal values may be shown once. Results filed as inconclusive are left out. Entries that show only a call come without a potency. Calls of active or inactive are those of the source. Calls follow the shape of the dose curve; as a rule, active = well fitted curve in the direction sought with a large enough effect; inconclusive = small, poorly fitted or top-dose-only effect, or another doubt; inactive = no such curve, though single readings can be large; an effect the other way counts as inactive or inconclusive.
# Tests used:
# [1] = qHTS of pediatric cancer cell lines to identify multiple opportunities for drug repurposing: Confirmatory screen for Saos-2 cells (AID 1347127); also: nearly all actives have a fitted effect of over 60% in size
# Method in brief: (§1)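 Cells (500-1,000/well) rested 5 h, then received compounds for 48 h; metabolically active cells were measured by CellTiter-Glo luminescence. Final concentrations spanned up to 46 µM (MIPE, 11-point) or 0.59 nM-46 µM (NPC, 8-point) in primary screens, 11-point in follow-ups.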
# [2] = qHTS of pediatric cancer cell lines to identify multiple opportunities for drug repurposing: Confirmatory screen for OHS-50 cells (AID 1347128);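 also: compound exposure lasted 48 h at 37 degrees C; nearly all actives have a fitted effect of over 55% in size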
# Method in brief: as §1
# [3] = target: N-terminal Xaa-Pro-Lys N-methyltransferase 1 (Homo sapiens) (UniProt Q9BV86); experiment: qHTS Assay for Inhibitors of N-terminal methyltransferase 1 (NTMT1): LOPAC validation of the NTMT1 SAHH-coupled ThioGlo3 Assay (AID 1347143);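 also: SAH from peptide methylation measured as thiol fluorescence via SAHH coupling and ThioGlo3; nearly all actives have a fitted effect of over 70% in size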
# N-terminal Xaa-Pro-Lys N-methyltransferase 1 (Homo sapiens), sequence (Q9BV86 whole entry, looked up): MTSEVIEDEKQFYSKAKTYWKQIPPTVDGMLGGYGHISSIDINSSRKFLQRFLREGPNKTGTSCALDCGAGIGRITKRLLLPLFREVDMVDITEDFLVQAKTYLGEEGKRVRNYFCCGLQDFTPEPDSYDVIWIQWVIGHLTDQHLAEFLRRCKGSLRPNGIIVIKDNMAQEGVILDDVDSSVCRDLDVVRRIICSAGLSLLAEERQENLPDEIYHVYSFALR
# Method in brief: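 NTMT1 125nM + cpds (various conc.), 1 min RT; add SAM 100uM/SAHH 10uM/ThioGlo3 15uM (addition mix). SAHH-coupled thiol detection, Ex340/Em450, t0 and 30 min RT; signal normalized to background. LOPAC 1280-cpd pilot.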
# [4] = test system: Zika virus NS2B-NS3 protease (unlinked); experiment: Optimization of GU AMC qHTS for Zika virus inhibitors: Unlinked NS2B-NS3 protease assay (AID 1347151); also: nearly all actives have a fitted effect of over 80% in size
# Method in brief: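 Noncovalent complex of NS2B hydrophilic domain and NS3 protease domain, 25 nM final, in 10 mM Tris-HCl pH 8.0, 0.01% Tween 20. AMC fluorescence change over 15 min at room temperature was fitted to a 4-parameter Hill equation.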
# [5] = test system: Zika virus NS2B-NS3 protease; experiment: Primary screen GU AMC qHTS for Zika virus inhibitors (AID 1347154); also: nearly all actives have a fitted effect of over 70% in size
# Method in brief: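 Fluorogenic AMC-substrate cleavage by noncovalent NS2B-NS3 protease complex (25 nM, pH 8.0 Tris buffer with Tween 20) followed for 15 minutes at room temperature (~20% conversion). Percent inhibition from ex340/em450 signal change, fitted by 4-parameter Hill equation.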
# Furin (Homo sapiens) = Furin (Homo sapiens) (UniProt P09958); experiment: Furin counterscreen qHTS for Zika virus inhibitors (AID 1347149); also: nearly all actives have a fitted effect of over 70% in size
# Furin (Homo sapiens), sequence (P09958 whole entry, looked up): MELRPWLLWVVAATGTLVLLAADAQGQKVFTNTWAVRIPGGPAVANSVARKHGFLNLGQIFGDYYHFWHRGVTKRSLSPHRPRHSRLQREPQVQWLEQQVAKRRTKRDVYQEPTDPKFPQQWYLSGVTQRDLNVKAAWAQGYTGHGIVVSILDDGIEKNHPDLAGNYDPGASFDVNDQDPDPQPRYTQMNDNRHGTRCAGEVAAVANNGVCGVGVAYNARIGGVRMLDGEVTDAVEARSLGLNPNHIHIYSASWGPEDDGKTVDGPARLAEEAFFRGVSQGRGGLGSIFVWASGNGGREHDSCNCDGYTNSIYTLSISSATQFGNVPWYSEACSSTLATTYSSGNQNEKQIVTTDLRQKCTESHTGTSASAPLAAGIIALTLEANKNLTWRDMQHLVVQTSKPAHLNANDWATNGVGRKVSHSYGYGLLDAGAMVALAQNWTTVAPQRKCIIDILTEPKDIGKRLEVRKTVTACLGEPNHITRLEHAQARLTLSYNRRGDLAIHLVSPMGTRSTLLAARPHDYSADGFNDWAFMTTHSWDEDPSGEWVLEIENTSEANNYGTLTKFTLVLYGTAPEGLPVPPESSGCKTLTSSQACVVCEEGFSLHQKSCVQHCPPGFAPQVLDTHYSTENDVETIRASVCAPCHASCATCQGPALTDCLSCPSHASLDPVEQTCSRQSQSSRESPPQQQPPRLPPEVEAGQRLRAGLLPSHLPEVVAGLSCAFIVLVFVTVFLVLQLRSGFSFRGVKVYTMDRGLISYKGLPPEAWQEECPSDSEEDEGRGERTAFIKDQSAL
# Method in brief: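 Counterscreen measures cleavage of 2 microM BOC-RVRR-AMC, below its ~15 microM Km, by 5 nM full-length human furin at pH 7.0 after a 15-min compound preincubation. Inhibition derives from the 15-min fluorescence increase at 37C.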
# [6] = test system: Zika virus NS2B-NS3 protease (linked construct); experiment: Confirmatory screen NINDS AMC qHTS for Zika virus inhibitors (AID 1347152); also: nearly all actives have a fitted effect of over 70% in size
# Method in brief: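 Purified NS2B-NS3 protease with NS2B hydrophilic domain linked to NS3 protease domain by flexible linker, 1 nM final in 10 mM Tris-HCl pH 8.0, 0.01% Tween 20. Compounds preincubated 15 min, room temperature; Bz-Nle-KRR-AMC 10 microM (Km 18.3 µM); 15-min fluorescence change, 4-parameter Hill fit.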
# [7] = qHTS of pediatric cancer cell lines to identify multiple opportunities for drug repurposing: Confirmatory screen for SK-N-SH cells (AID 1347129);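 also: cells exposed to compound for 48 h before viability read; nearly all actives have a fitted effect of over 60% in size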
# Method in brief: as §1
# [8] = test system: Zika virus NS2B-NS3 protease (unlinked complex); experiment: Confirmatory screen GU AMC qHTS for Zika virus inhibitors (AID 1347153); also: nearly all actives have a fitted effect of over 70% in size;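 as to potency: enzyme at 25 nM with substrate at 10 µM below its Km of 18.3 µM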
# Method in brief: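 Noncovalent NS2B hydrophilic domain/NS3 protease complex (25 nM) in 10 mM Tris-HCl pH 8.0, 0.01% Tween 20 was preincubated 15 min at room temperature with compounds. Then 10 µM AMC substrate (Km 18.3 µM) was added; fluorescence was read over 15 min and fitted to a 4-parameter Hill equation.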
# Potency is read from the fitted curve at half-maximal effect.
smiles,measurement,setting,value
NC(=O)NO,Potency,[1],inactive
same,Potency,[2],inactive
same,Potency,[3],inactive
same,Potency,[4],inactive
same,Potency,[5],inactive
O=C1Cc2cc(CCN3CCN(c4nsc5ccccc45)CC3)c(Cl)cc2N1,Potency,[3],44.7 µM (active)
same,Potency,Furin (Homo sapiens),24.1 µM (active)
same,Potency,[4],26.7 µM (active)
same,Potency,[6],34.1 µM (active)
same,Potency,[5],inactive
CS(=O)(=O)Nc1ccc([N+](=O)[O-])cc1Oc1ccccc1,Potency,[1],inactive
same,Potency,[2],inactive
same,Potency,[4],inactive
same,Potency,[5],inactive
OCCN(CCO)c1nc(N2CCCCC2)c2nc(N(CCO)CCO)nc(N3CCCCC3)c2n1,Potency,[3],79.4 µM (active)
same,Potency,[4],26.7 µM (active)
COc1cc2nc(N(C)CCCNC(=O)C3CCCO3)nc(N)c2cc1OC (stereo not drawn),Potency,[3],39.8 µM (active)
same,Potency,[4],26.7 µM (active)
same,Potency,[5],8.09 µM (active) and 21.5 µM (active)
COC(=O)Nc1nc2ccc(C(=O)c3cccs3)cc2[nH]1,Potency,[1],0.131 µM (active)
same,Potency,[2],0.208 µM (active)
same,Potency,[4],inactive
same,Potency,[5],inactive
O=c1c(O)c(-c2ccc(O)c(O)c2)oc2cc(O)cc(O)c12,Potency,[3],35.5 µM (active)
same,Potency,Furin (Homo sapiens),inactive
same,Potency,[4],2.12 µM (active)
same,Potency,[5],inactive
CC(C)C(=O)Nc1ccc([N+](=O)[O-])c(C(F)(F)F)c1,Potency,[1],inactive
same,Potency,[7],inactive
same,Potency,[4],inactive
same,Potency,[5],inactive
CC(COc1ccccc1)N(CCCl)Cc1ccccc1 (stereo not drawn),Potency,[1],14.7 µM (active)
same,Potency,[5],inactive
CC1COc2c(N3CCN(C)CC3)c(F)cc3c(=O)c(C(=O)O)cn1c23 (stereo not drawn),Potency,[3],56.2 µM (active)
same,Potency,Furin (Homo sapiens),24.1 µM (active) and 27.1 µM (active)
same,Potency,[4],15 µM (active)
same,Potency,[6],24.1 µM (active) and 27.1 µM (active)
same,Potency,[8],27.1 µM (active)
same,Potency,[5],28.7 µM (active) and 24.1 µM (active)
Clc1ccc2c(c1)C(N1CCNCC1)=Nc1ccccc1O2,Potency,[3],inactive
same,Potency,[4],inactive
same,Potency,[5],inactive
O=C(Nc1ccc([N+](=O)[O-])cc1Cl)c1cc(Cl)ccc1O,Potency,[1],2.29 µM (active)
same,Potency,[2],1.62 µM (active)
same,Potency,[7],3.23 µM (active)
same,Potency,Furin (Homo sapiens),inactive
same,Potency,[4],inactive
same,Potency,[5],inactive
Clc1ccc2nsnc2c1NC1=NCCN1,Potency,[1],20.8 µM (active)
same,Potency,[7],inactive
same,Potency,[4],inactive
same,Potency,[5],inactive
NC12CC3CC(CC(C3)C1)C2,Potency,[1],inactive
same,Potency,[2],inactive
same,Potency,[7],inactive
same,Potency,[3],inactive
same,Potency,[4],inactive
same,Potency,[5],inactive
Cc1ccccc1N1C(=O)c2cc(S(N)(=O)=O)c(Cl)cc2NC1C (stereo not drawn),Potency,[3],79.4 µM (active)
same,Potency,Furin (Homo sapiens),27 µM (active)
O=C1c2c(O)ccc(O)c2C(=O)c2c(NCCNCCO)ccc(NCCNCCO)c21,Potency,[1],0.737 µM (active)
same,Potency,[2],2.33 µM (active)
same,Potency,[7],0.526 µM (active)
same,Potency,[3],50.1 µM (active)
same,Potency,[4],inactive
same,Potency,[5],inactive
CC[C@@]1(O)C(=O)OCc2c1cc1n(c2=O)Cc2cc3c(CN(C)C)c(O)ccc3nc2-1,Potency,[1],0.208 µM (active)
same,Potency,[2],0.329 µM (active)
same,Potency,[7],6.62 µM (active)
same,Potency,[3],inactive
same,Potency,[4],inactive
same,Potency,[5],inactive
CC(C)Cc1ccc(C(C)C(=O)O)cc1 (stereo not drawn),Potency,[2],inactive
same,Potency,[7],inactive
same,Potency,[3],inactive
same,Potency,[4],inactive
same,Potency,[5],inactive
COc1cc2c(c(OC)c1OC)-c1ccc(OC)c(=O)cc1[C@@H](NC(C)=O)CC2,Potency,[1],0.0447 µM (active)
same,Potency,[7],inactive
same,Potency,[4],inactive
same,Potency,[5],inactive
Clc1ccc(C(c2ccccc2Cl)C(Cl)Cl)cc1 (stereo not drawn),Potency,[1],inactive
same,Potency,[2],inactive
same,Potency,[7],inactive
same,Potency,[5],inactive
CN(Cc1cnc2nc(N)nc(N)c2n1)c1ccc(C(=O)N[C@@H](CCC(=O)O)C(=O)O)cc1,Potency,[2],0.0131 µM (active)
same,Potency,[7],inactive
same,Potency,[3],79.4 µM (active)
same,Potency,Furin (Homo sapiens),19.1 µM (active)
same,Potency,[4],21.2 µM (active)
same,Potency,[8],inactive
CCOC(=O)Nc1ccc(NCc2ccc(F)cc2)nc1N,Potency,[3],50.1 µM (active)
same,Potency,[4],23.8 µM (active)
same,Potency,[6],inactive
same,Potency,[8],inactive
COc1cc2nc(N3CCN(C(=O)C4COc5ccccc5O4)CC3)nc(N)c2cc1OC (stereo not drawn),Potency,[3],56.2 µM (active)
same,Potency,[4],26.7 µM (active)
same,Potency,[5],9.07 µM (active) and 24.1 µM (active)
CC(CCc1ccc(O)cc1)NCCc1ccc(O)c(O)c1 (stereo not drawn),Potency,[7],inactive
same,Potency,[4],inactive
same,Potency,[5],inactive
CC(=O)OCC(CCn1cnc2cnc(N)nc21)COC(C)=O,Potency,[3],56.2 µM (active)
same,Potency,[4],26.7 µM (active)
COc1cc2nc(N3CCN(C(=O)c4ccco4)CC3)nc(N)c2cc1OC,Potency,[3],28.2 µM (active)
same,Potency,Furin (Homo sapiens),14.9 µM (active)
same,Potency,[4],26.7 µM (active)
same,Potency,[6],10.5 µM (active)
CS(=O)(=O)CCNCc1ccc(-c2ccc3ncnc(Nc4ccc(OCc5cccc(F)c5)c(Cl)c4)c3c2)o1,Potency,[7],23.5 µM (active)
CN1CCN(CCCN2c3ccccc3Sc3ccc(Cl)cc32)CC1,Potency,[7],20.9 µM (active)
same,Potency,[3],44.7 µM (active)
same,Potency,[4],inactive
same,Potency,[5],inactive
CC(C)NCC(O)c1ccc(O)c(O)c1 (stereo not drawn),Potency,[7],inactive
same,Potency,[4],inactive
same,Potency,[5],inactive
Cc1cnc(C(=O)NCCc2ccc(S(=O)(=O)NC(=O)NC3CCCCC3)cc2)cn1,Potency,[3],inactive
same,Potency,Furin (Homo sapiens),inactive
same,Potency,[4],inactive
same,Potency,[6],inactive
same,Potency,[8],inactive
Cc1cc(C(C)(C)C)c(O)c(C)c1CC1=NCCN1,Potency,[3],inactive
same,Potency,[4],inactive
same,Potency,[5],inactive
CC(C)(C)C(=O)Oc1ccc(S(=O)(=O)Nc2ccccc2C(=O)NCC(=O)O)cc1,Potency,[3],inactive
same,Potency,Furin (Homo sapiens),inactive
same,Potency,[6],inactive
same,Potency,[8],inactive
same,Potency,[5],inactive
